Experimental findings from PubChem BioAssay (NCATS) are described below.

Where “and” joins values, the source holds several entries; their conditions need not be identical. Equal values may be shown once. Results filed as inconclusive are left out. Some structures have more than one record in an assay (separate samples or runs), and their calls can disagree. Calls of active or inactive are those of the source. Calls come from the whole dose curve; as a rule, active = well fitted inhibition curve with a large enough effect; inconclusive = small, poorly fitted or top-dose-only effect; inactive = no such curve, though single readings can be large or run the other way.
% is set by controls: 0 for no effect and ±100 for the full control effect; potency is the fitted concentration of half-maximal effect.

The nature of the assay: Primary qHTS for inhibitors of nuclear receptor binding SET domain protein 2 (NSD2) in an RCH-ACV wild type WT cells (2C) (AID 1645877). Note: nearly all actives have a fitted effect of over 70% in size. To be noted: RCH-ACV (leukaemia line) NSD2 WT (2C) viability, CellTiter-Glo, 72 h; series mostly up to 44.9 µM; activity change, negative = cell killing: at the top concentration. A general note: qHTS replaces the single test concentration by a dilution series.
Regarding `COc1ccc2nc3cc(Cl)ccc3c(Nc3cc(CN4CCCC4)c(O)c(CN4CCCC4)c3)c2n1`, the Potency is 2.95 µM (active).
On to `CN[C@@H](C)[C@H]1[C@H](O)C[C@@]2(C)[C@@H]3CC[C@H]4C(C)(C)[C@@H](NC)CC[C@@]45C[C@@]35CC[C@]12C`, for which the activity change, negative = cell killing is -13.6% [at 9.23 µM] (inactive).
Turning to `Cc1ccc2c(=O)c3cccc(CC(=O)O)c3oc2c1C`, the outcome was inactive.
In the case of `Nc1ncnc2c1ncn2[C@@H]1O[C@H](CO)[C@@H](O)[C@@H]1O`, the Potency is 16.6 µM (active).
As for `Cc1cccc2c1CC[C@H](CN1CCC(c3c(Cl)cccc3Cl)CC1)C[C@@H]2O`, the Potency is 7.28 µM (active).
On the same count and under the same terms, under `CSc1cccc(Nc2ncc3cc(-c4c(Cl)cccc4Cl)c(=O)n(C)c3n2)c1` stands 2.06 µM (active).
As for `COc1ccc(CCC(=O)Nc2nc3ccc(Cl)cc3s2)cc1OC`, the “activity change, negative = cell killing” value was 0.928% (inactive).
With `O=C(O)CCC=CCC[C@@H]1[C@H](N2CCCCC2)[C@@H](O)C[C@@H]1OCc1ccc(-c2ccccc2)cc1`, the “activity change, negative = cell killing” value is -17.1% (inactive).
For `O=C(c1ccc(C(=O)N2CCC(N3CCCC3)CC2)c(Nc2ccccc2)c1)N1CCC(N2CCCC2)CC1`, the Potency result is “inactive”.
Turning to `Cc1csc(-c2nnc(Nc3ccc(Oc4ncccc4-c4ccnc(N)n4)cc3)c3ccccc23)c1`, the Potency entry was “inactive and 3 nM (active)”.
Consider `COc1cc2ncn(-c3cc(OCc4ccccc4S(C)(=O)=O)c(C#N)s3)c2cc1OC`, for which the “activity change, negative = cell killing” value is -3.34% (inactive).
`Cc1ccccc1C(=O)c1ccc(Nc2ccc(Br)cc2N)cc1Cl`: the Potency was 10.5 µM (active) and 9.2 µM (active).
Consider `CCCC1OC2C[C@@H]3[C@H]4CCC5=CC(=O)C=C[C@]5(C)[C@H]4C(O)C[C@]3(C)[C@]2(C(=O)CO)O1` (stereo partly specified), for which the Potency is 0.0053 µM (active).
Regarding `CC[C@@H]([C@H](C)O)n1ncn(-c2ccc(N3CCN(c4ccc(OCC5CO[C@@](Cn6cncn6)(c6ccc(F)cc6F)C5)cc4)CC3)cc2)c1=O` (stereo partly specified), the “activity change, negative = cell killing” value was -3.33% (inactive).
Turning to `NCC1CCC(C(=O)O)CC1` (stereo unspecified), the “activity change, negative = cell killing” value is 5.08% [at 17.3 µM] (inactive).
On to `N#Cc1ccc(Oc2ccc3c(c2)COB3O)cc1`, for which the Potency was 6.61 µM (active).
Turning to `C=CC(=O)Nc1cccc(Sc2nc(Nc3ccc(N4CCN(C)CC4)cc3)ncc2Cl)c1`, the Potency was 2.3 µM (active) and 2.63 µM (active).
As for `Nc1nc(Cl)nc2c1ncn2[C@@H]1O[C@H](CO)[C@@H](O)[C@H]1F`, the Potency was 0.0206 µM (active).
Regarding `NC(=O)c1noc([C@H](CCCC2CCCCC2)CC(=O)NO)n1`, the Potency was 1.66 µM (active).
As to `CNC(=O)c1cc(Oc2ccc(NC(=O)Nc3ccc(Cl)c(C(F)(F)F)c3)c(F)c2)ccn1`, the Potency was 18.3 µM (active).
Consider `COc1ccc(Cn2ccc3ccc(C(=O)NO)cc32)cc1`, for which the Potency was 16.3 µM (active) and 8.33 µM (active).
Consider `CCCCC(C)(C)[C@H](O)C=C[C@H]1[C@H](O)CC(=O)[C@H]1CC=CCCCC(=O)O`, for which the “activity change, negative = cell killing” value was -6.31% (inactive).
In the case of `O=C1C(c2c(O)[nH]c3ccccc23)=Nc2ccccc21`, the Potency is 2.24 µM (active) and inactive.
Still for that read-out and setting: the figure for `O=C1NC(=O)C(c2cnc3ccccn23)=C1c1cn2c3c(cccc13)CN(C(=O)N1CCOCC1)CC2` is 0.0148 µM (active).
In the case of `CCCCOCCOc1nc(-c2ccc(C(=O)O)c(F)c2)sc1C`, the “activity change, negative = cell killing” value is -6.35% (inactive).
Consider `CC1CNc2c(cccc2S(=O)(=O)N[C@@H](CCCN=C(N)N)C(=O)N2CC[C@@H](C)C[C@@H]2C(=O)O)C1` (stereo partly specified), for which the “activity change, negative = cell killing” value was 0.716% (inactive).
In the case of `CC[C@H](C)n1cc(C)c2c(C(=O)NCc3c(C)cc(C)[nH]c3=O)cc(-c3ccc(N4CCNCC4)nc3)cc21`, the Potency was 16.6 µM (active).
For `C#CCN(C)CC1=Cc2ccccc2Oc2ccccc21`, the “activity change, negative = cell killing” value is -7.04% (inactive).
For the compound `CCC(=O)NCC[C@@H]1CCc2ccc3c(c21)CCO3`, the call was inactive.
As for `CCCCc1ccc(NS(=O)(=O)c2ccc(C)c(C(=O)N3CCN(c4cccc(C)c4C)CC3)c2)cc1`, the “activity change, negative = cell killing” value is -18.9% [at 91.9 µM] (inactive).
In the case of `CS(=O)(=O)c1ccc(C2=C(c3ccccc3)C(=O)OC2)cc1`, the “activity change, negative = cell killing” value was 1.66% (inactive).
Turning to `CCC(C)SSc1ncc[nH]1` (stereo unspecified), the Potency is 8.33 µM (active).
Still for that read-out and setting: under `COc1cc([C@@H]2c3cc4c(cc3[C@@H](O[C@@H]3O[C@@H]5CO[C@@H](C)O[C@@H]5[C@H](O)[C@@H]3O)[C@H]3COC(=O)[C@H]23)OCO4)cc(OC)c1O` stands 0.235 µM (active).
Still for that read-out and setting: the figure for `COc1nccc(-c2c(-c3ccc(F)cc3)ncn2C2CCC(O)CC2)n1` (stereo unspecified) is 20.9 µM (active).
Consider `NC1(C(=O)N[C@@H](CCO)c2ccc(Cl)cc2)CCN(c2ncnc3[nH]ccc23)CC1`, for which the Potency was 2.35 µM (active).
Regarding `CN1CCC(COc2cnc(-c3cccc(Cn4nc(-c5cccc(C#N)c5)ccc4=O)c3)nc2)CC1`, the Potency was 10.5 µM (active) and 16.3 µM (active).
